{
  "source": "PubChem BioAssay (EPA / NIEHS)",
  "note": "Values joined by “and” are separate entries in the source; they are usually repeats but may differ in a detail not shown here. Equal entries are not always repeated. Active and inactive are the calls of the source. Rule for the calls: active = hit-call score of the fitted dose curve at least 0.9, where 1 is the maximum; inactive = score below 0.9.",
  "data": [
    {"test": "ATG_BRE_CIS: Attagene CIS-FACTORIAL HepG2 Assay for human Bone Morphogenetic Protein (BMP) Response Element (BRE) (AID 2282933)", "details": "HepG2 BMP response element reporter, Attagene transcription factor profiling; actives raise or lower the signal", "description": "ATG_CIS is a cell-based, multiplexed-readout assay that uses HepG2, a human liver cell line, with measurements taken at 24 hours after chemical dosing in a 24-well plate.ATG_BRE_CIS is one of 52 assay component(s) measured or calculated from the ATG_CIS assay. It is designed to make measurements of mRNA induction, a form of inducible reporter, as detected with fluorescence intensity signals by Reverse transcription polymerase chain reaction (RT-PCR) and Capillary electrophoresis technology.Data from the assay component ATG_BRE_CIS was analyzed into 1 assay endpoint. This assay endpoint, ATG_BRE_CIS, was analyzed with bidirectional fitting relative to DMSO as the negative control and baseline of activity. Using a type of inducible reporter, measures of mRNA for gain or loss-of-signal activity can be used to understand the reporter gene at the transcription factor-level as they relate to the gene SMAD1. Furthermore, this assay endpoint can be referred to as a primary readout, because this assay has produced multiple assay endpoints where this one serves a reporter gene function. To generalize the intended target to other relatable targets, this assay endpoint is annotated to the dna binding intended target family, where the subfamily is Smad protein.\nHuman liver HepG2 cells are transiently transfected with multiple reporter transcription units (MRTUs) in 6-well plates using FuGene 6 reagent (Roche; 3 ml FuGene/1 mg DNA). The MRTU constructs are regulated by a cis-regulating element (promoter). […] A major difference between the CIS and TRANS system is that in CIS activities of endogenous TFs are measured, whereas the TRANS assay evaluates changes in activities of exogenous, chimeric NR-Gal4 proteins. […] At the end of 24 hour incubation, total RNA was isolated using TriZol reagent (Invitrogen). The isolated RNA is then reverse-transcribed using oligo(dT) primer and Mo-MLV reverse transcriptase (Invitrogen) with DNAse I (Ambion) treatment for 30 min. The one-tenth of the produced cDNA was amplified by PCR using Taq DNA polymerase (Invitrogen) and two reporter sequence-specific primers. The PCR products were fluorescently labeled by primer extension with 6-arboxyfluorescein (6-FAM) 5'-labeled reporter sequence-specific primer (2 min at 95 C, 20 s at 68 C and 10 min at 72 C) and these products were digested with 5U of HpaI (New England Biolabs) for 2h at 37 C. The fragments were purified using Qiaquick PCR columns (Qiagen), analyzed on an ABI 3130xL genetic analyzer (Applied Biosystems) with peak positions identified by using a set of X-rhodamine (ROX)-labeled MapMarker1000 molecular weight standards (BioVentures). The raw capillary electrophoresis data was processed using Attagraph software (Attagene).", "values": [
      {"smiles": "CC(C)(C)C(O)(CCc1ccc(Cl)cc1)Cn1cncn1", "note": "(stereo not given)", "AC50": "147 µM (active)"},
      {"smiles": "O=C1CCCO1", "outcome": "inactive"},
      {"smiles": "Clc1ccc(C(c2ccc(Cl)cc2)C(Cl)Cl)cc1", "outcome": "inactive"},
      {"smiles": "CC(C)(OOC(C)(C)c1ccccc1)c1ccccc1", "AC50": "48.5 µM (active)"},
      {"smiles": "CC(C)(O)c1cnn2c(-c3ccc(F)c(-c4c(F)cccc4C#N)c3)cnc2n1", "outcome": "inactive"},
      {"smiles": "COc1cc(C=O)cc2c1[C@H](COC(N)=O)[C@]1(OC(C)=O)ON2C[C@H]2[C@@H]1N2C(C)=O", "outcome": "inactive"},
      {"smiles": "CN(C)c1ccccc1", "outcome": "inactive"},
      {"smiles": "C1=Cc2cccc3cccc1c23", "outcome": "inactive"},
      {"smiles": "Nc1ccc(N=Nc2ccccc2)cc1", "AC50": "59.4 µM (active)"},
      {"smiles": "Oc1ccc2ccc3cccc4ccc1c2c34", "outcome": "inactive"},
      {"smiles": "CCNS(=O)(=O)C(F)(F)C(F)(F)C(F)(F)C(F)(F)C(F)(F)C(F)(F)C(F)(F)C(F)(F)F", "AC50": "33.4 µM (active) and 63.6 µM (active) and 35.3 µM (active)"},
      {"smiles": "N#CC(Br)Br", "outcome": "inactive"},
      {"smiles": "CCCCC(CC)COC(=O)c1ccc(C(=O)OCC(CC)CCCC)c(C(=O)OCC(CC)CCCC)c1", "note": "(stereo not given)", "outcome": "inactive"},
      {"smiles": "Nc1cc(Cl)cc(C(=O)O)c1Cl", "outcome": "inactive"},
      {"smiles": "[O-][Cl+]O", "outcome": "inactive"},
      {"smiles": "Nc1ccc([N+](=O)[O-])cc1", "outcome": "inactive"},
      {"smiles": "CN(C)[C@@H]1C(=O)C(C(N)=O)=C(O)[C@@]2(O)C(=O)C3=C(O)c4c(O)cccc4[C@@](C)(O)[C@H]3C[C@@H]12", "outcome": "inactive"},
      {"smiles": "CCCCCCCCCCCCCN1CC(C)OC(C)C1", "note": "(stereo not given)", "AC50": "50 µM (active)"},
      {"smiles": "CCCCCCCCOC(=O)c1ccc(C(=O)OCCCCCCCC)c(C(=O)OCCCCCCCC)c1", "outcome": "inactive"},
      {"smiles": "COP(=S)(OC)SCN1C(=O)c2ccccc2C1=O", "outcome": "inactive"},
      {"smiles": "CC(C)N(Cc1ccccc1)C(=O)C(C)(C)C", "outcome": "inactive"},
      {"smiles": "CCN(CC)CCO", "outcome": "inactive"},
      {"smiles": "ClC1=C(Cl)[C@]2(Cl)[C@H]3[C@H]([C@@H]4C=C[C@H]3C4)[C@@]1(Cl)C2(Cl)Cl", "outcome": "inactive"},
      {"smiles": "O=C(O)C1C2CCC(O2)C1C(=O)O", "note": "(stereo not given)", "outcome": "inactive"},
      {"smiles": "c1ccc2c(c1)oc1ccccc12", "outcome": "inactive"},
      {"smiles": "CN(C)c1ccc(C(=O)c2ccc(N(C)C)cc2)cc1", "outcome": "inactive"},
      {"smiles": "CCC12COCN1COC2", "outcome": "inactive"},
      {"smiles": "Cn1cc(-c2ccccc2)c(=O)c(-c2cccc(C(F)(F)F)c2)c1", "outcome": "inactive"},
      {"smiles": "c1ccc(N=Nc2ccccc2)cc1", "outcome": "inactive"},
      {"smiles": "C=CCc1ccc2c(c1)OCO2", "outcome": "inactive"},
      {"smiles": "CCCCCOC(=O)c1ccccc1C(=O)OCCCCC", "outcome": "inactive"},
      {"smiles": "CS(=O)(=O)NC(=O)c1cc(Oc2ccc(C(F)(F)F)cc2Cl)ccc1[N+](=O)[O-]", "outcome": "inactive"},
      {"smiles": "CCOc1cccc(C2(N3CCN(c4ccccc4)CC3)CCC(C)CC2)c1", "note": "(stereo not given)", "outcome": "inactive"},
      {"smiles": "O=C(N[C@H](c1ccccc1)[C@@H]1CN2CCC1CC2)c1c(Cl)ccc(C(F)(F)F)c1Cl", "outcome": "inactive"},
      {"smiles": "O=[N+]([O-])C(Br)(CO)CO", "outcome": "inactive"},
      {"smiles": "Brc1ccc(Oc2ccccc2)cc1", "outcome": "inactive"},
      {"smiles": "CN(C)C(=O)Nc1ccc(Cl)cc1", "outcome": "inactive"},
      {"smiles": "Clc1ccccc1Cl", "outcome": "inactive"},
      {"smiles": "CCOC(=O)[C@]1(c2ccccc2)Oc2ccccc2[C@@H]1N", "AC50": "22.5 µM (active)"},
      {"smiles": "c1ccc(NNc2ccccc2)cc1", "outcome": "inactive"}
    ]}
  ]
}
